# Laboratory results from PubChem BioAssay AID504621 (Broad Institute, 2011).
# “And” between values parts separate entries of the source, which are not always exact repeats. Equal values may be shown once. In all, about 310,000 compounds went through this assay and about 970 (0.31%) were called active. The list comes from a sample in which actives are over-represented; it also holds similar structures and randomly drawn compounds. Values without a mark were called inactive.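 How the source made its calls: active means every replicate shows inhibition above about 80%, whatever the replicate mean (limit read from the data); inconclusive means mean inhibition reaches the set limit but some replicate falls short; inactive means the rest.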
# Assay: reduced ATP signal of yeast carrying P. falciparum Hsp90 – S. cerevisiae, BacTiter-Glo luminescence, single point, set 2, antimalarial PfHsp90 inhibitor project, primary screen (AID 504621);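 further: yeast relying on Plasmodium falciparum Hsp90 in place of its own; 0% = DMSO neutral controls and 100% = 20 µM radicicol positive controls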
# Conditions: S. cerevisiae expressing PfHsp90, growth, 48 h, at 9.4 µM, stronger effect = higher value, yeast lacking PDR1 and PDR3 efflux regulators
row,SMILES,inhibition
1,COc1ccc2c(c1)c(=Cc1ccc(N(C)C)cc1)c1cc(-c3ccccc3)[n+](C)n12,114% (active)
2,CCCCN(CCCC)CCC(O)c1cc2c(Cl)cc(Cl)cc2c2cc(C(F)(F)F)ccc12 (configuration not stated),110% (active)
3,CC(C)c1ccc(C=NNc2ccc([N+](=O)[O-])cn2)cc1,-14.5%
4,O=S(=O)(NC1CCCCC1N1CCCCC1)c1ccc(Cl)cc1 (configuration not stated),-25%
5,Cc1ccc(CS(=O)(=O)c2ncc(Cl)c(C(=O)Nc3nnc(C)s3)n2)cc1,7.63%
6,NS(=O)(=O)c1ccc(CCNC(=O)c2ccc(Cl)c(S(=O)(=O)N3CCCCCC3)c2)cc1,-11.9%
7,COc1ccc(C(=O)N(C)Cc2ccc(OC)c(OC)c2OC)cc1S(=O)(=O)N1CCOCC1,5.5%
8,CC(=NNC(=S)N1CCCCCC1)c1ccccn1,91.4% (active)
9,Oc1ccc(-c2nc3ccccc3nc2-c2ccc(O)cc2O)c(O)c1,6.66%
10,Oc1[nH]c2ccccc2c1N=Nc1c(F)c(F)c(F)c(F)c1F,-34.3%
11,O=[N+]([O-])/C=C/c1ccc2c(ccn2Cc2ccccc2)c1,104% (active)
12,C=CCNC(=S)N1CCN(CCN=Cc2c(C)[nH]n(-c3ccc([N+](=O)[O-])cc3)c2=O)CC1,-11.1%
13,CC(C)N(C(=O)[C@H]1C[C@H](CC(=O)NC(C)(C)C)C(=O)N2CCc3c([nH]c4ccc(Cl)cc34)[C@]12C)C(C)C,21.3%
14,O=C(O)CC1=C(Nc2ccccc2)C(=O)N(c2ccccc2)C1c1ccc(Cl)cc1 (configuration not stated),-10.5%
15,CN(/N=C/c1ccccc1)C(=S)c1ccccc1,-15.5%
16,c1ccc2sc(NN=C3CCCC3)nc2c1,7.45%
17,COC1C(CO)OC(n2cnc3c(=S)nc(N)[nH]c32)C1O (configuration not stated),24.5%
18,Cc1nc2nc(SCC(=O)NCc3ccco3)nn2c(C)c1Cc1ccccc1,-0.223%
19,O=C(Cn1c[n+](CC(=O)c2ccc([N+](=O)[O-])cc2)cn1)c1ccc([N+](=O)[O-])cc1,-20.5% and -1.84%

row,SMILES,inhibition
1,COc1ccc(-c2nc3cc(C)ccn3c2NC2CCCCC2)cc1SC1CCCCC1,9.74%
2,COc1cccc(/C=N/Nc2cc(C)nc(-c3ccccc3O)n2)c1O,-15.4%
3,COc1ccc(Cl)cc1C=CC=Nc1ccc(S(N)(=O)=O)cc1,4.35%
4,c1ccc(NCc2cccc3ccccc23)nc1,3.43%
5,COc1ccc(CNCCCNCc2ccc(OC)c(OC)c2)cc1OC,-32.5%
6,COc1ccc(C(=O)/C=C/c2ccc(OC3CSC3)cc2)cc1,12.6%
7,COc1cccc(CNC(=O)CCCC(=O)Nc2cccc([N+](=O)[O-])c2)c1,-1.23%
8,Cc1c(NS(=O)(=O)c2cccc(C(=O)Nc3ccc(SC(F)F)cc3)c2)c(=O)n(-c2ccccc2)n1C,-2.76%
9,O=C(NN=Cc1ccc([N+](=O)[O-])cc1)C1CC1,-9.96%
10,O=C(Cc1ccc(Cl)c(Cl)c1)Nc1ccc(SC(F)F)cc1,12.6%
11,O=C1/C(=C\c2ccc([N+](=O)[O-])cc2)CS(=O)(=O)C/C1=C/c1ccc([N+](=O)[O-])cc1,104% (active)
12,CC(C)C[C@H]1CN([C@@H](CC(C)C)CN2CCC[C@@H]2CN2C(=O)C(=O)NC[C@@H]2Cc2ccccc2)C(=O)C(=O)N1CCc1ccccc1,1.81%
13,Cc1cccnc1NC(=O)c1cccc(S(=O)(=O)N2CCN(c3ccc(F)cc3)CC2)c1,-4.19%
14,COc1ccc(S(=O)(=O)NC(C)C(=O)Nc2cccc([N+](=O)[O-])c2)cc1 (configuration not stated),4.61%
15,CN(CC(=O)O)C(=O)c1ccccc1,28.8%
16,O=C(c1ccccc1)N1N=C(c2ccccc2O)CC1c1ccc(Br)cc1 (configuration not stated),-6.75%
17,O=C(NNC(=O)c1ccccc1O)c1ccccc1O,-9.27%
18,Cc1cccc(CS(=O)(=O)c2ncc(Cl)c(C(=O)Nc3ccc(F)cc3)n2)c1,105% (active)
19,CCCCCCCCCCOC(=O)Cn1c(COc2ccc(C)cc2)[n+](C)c2ccccc21,110% (active)

row,SMILES,inhibition
1,COc1ccc(Nc2ccc3ccccc3c2)cc1,-39%
2,CCCCCCCCNS(=O)(=O)CCNC1CCCCC1,21.1%
3,O=C(c1ccc(-c2ccccc2)cc1)C1CCCN(C(=O)c2cncs2)C1 (configuration not stated),90.2% (active)
4,Oc1ccccc1C1=NN(c2ccccc2)C(c2ccccc2)C1 (configuration not stated),106% (active)
5,CC(=O)Oc1ccc2c(c1)C(=O)c1ccccc1C2=O,6.15%
6,Oc1c(CN2CCCC2)cc(COCc2ccccc2)c2cccnc12,16.4%
7,COc1ccc(CCNC(=O)COc2cc(C)cc3oc(=O)c(C)c(C)c23)cc1OC,-2.49%
8,C=CCOC(=O)N1CCC2CC1c1cc(-c3ccc(OC)cc3)ccc12 (configuration not stated),-3.16%
9,CC1=CC(=NNS(=O)(=O)c2ccc([N+](=O)[O-])cc2)CC(C)(C)C1,-10.2%
10,CC(C)(C)c1cc(C(=O)N/N=C/c2ccc([N+](=O)[O-])s2)n[nH]1,-5.37%
11,CCOC(=O)c1ccc(N2C(=O)CC(N3CC(C)OC(C)C3)C2=O)cc1 (configuration not stated),11.2%
12,O=S(=O)(NC1CC2CCC1C2)c1ccc(Cl)cc1 (configuration not stated),104% (active)
13,Cc1ccc(-c2csc(C(C#N)=C(O)CN3CCN(C(=O)c4ccco4)CC3)n2)cc1,4.72%
14,O=[N+]([O-])c1ccc(NS(=O)(=O)c2ccccc2)c(Cl)c1,-12%
15,O=C(Nc1nc(-c2ccco2)c(-c2ccco2)s1)c1ccco1,92% (active)
16,CC(=O)Nc1ccc(S(=O)(=O)Nc2ccc(N3CCCCC3)cc2)cc1,26.6%
17,CSc1nnc(NC(=O)c2nc(S(=O)(=O)Cc3ccc(C)cc3)ncc2Cl)s1,11.8%
18,c1ccc(C(=NNc2nc3ccccc3s2)c2ccccn2)cc1,108% (active)
19,CC(=O)OCC1(O)CC23CCC4c5ccoc5CCC4(C)C2CCC1C3 (configuration not stated),-29.4%
